Measured values reported in ChEMBL document CHEMBL3988442, “University of Dundee, Small-Polar-MMV Screening Library” (2021).

Target: T1, Tyrosyl-tRNA synthetase, putative (Trypanosoma cruzi (strain CL Brener)) (UniProt Q4DSP6)
T1 sequence (whole entry): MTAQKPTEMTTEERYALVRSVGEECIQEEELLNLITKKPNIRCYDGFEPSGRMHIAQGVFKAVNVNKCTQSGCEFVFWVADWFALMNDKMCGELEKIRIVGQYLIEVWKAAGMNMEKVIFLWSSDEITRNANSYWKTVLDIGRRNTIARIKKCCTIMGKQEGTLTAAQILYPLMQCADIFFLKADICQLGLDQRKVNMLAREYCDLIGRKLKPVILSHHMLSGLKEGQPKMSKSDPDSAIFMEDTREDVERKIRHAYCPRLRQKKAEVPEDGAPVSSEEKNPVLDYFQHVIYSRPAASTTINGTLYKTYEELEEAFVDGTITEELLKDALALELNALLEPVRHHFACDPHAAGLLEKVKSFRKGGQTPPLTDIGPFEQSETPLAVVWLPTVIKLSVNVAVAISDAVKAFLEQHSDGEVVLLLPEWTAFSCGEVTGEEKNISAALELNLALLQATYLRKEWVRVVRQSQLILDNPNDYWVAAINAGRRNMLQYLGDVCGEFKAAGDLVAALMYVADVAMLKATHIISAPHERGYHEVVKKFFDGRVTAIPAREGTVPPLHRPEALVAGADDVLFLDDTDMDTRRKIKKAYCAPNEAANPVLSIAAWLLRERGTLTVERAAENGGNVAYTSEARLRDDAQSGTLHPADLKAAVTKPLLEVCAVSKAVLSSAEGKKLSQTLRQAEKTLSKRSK
Assay: Trypanosoma cruzi tyrosyl tRNA synthetase (TcYRS) SOP
Type: functional
Parameters: scale not given: direction of the effect not stated beside the values
Conditions: 30 µM

SMILES | Percent Effect
COCCn1ccc(NC(=O)Nc2cccnc2)n1 | 7.79%
CCN(C(=O)CCCOc1ccccc1F)c1ccncc1 | 7.79%
O=C(NC1CC1)[C@@H]1CCO[C@@H]2CCN(C3CCOCC3)C[C@@H]21 | 1.24%
Cc1nc(C)n(CC2CCCN(c3ncnc4sccc34)C2)n1 (stereo not given) | 16.1%
Cc1nn(C)c(Cl)c1C1CCCN1C(=O)c1cc(Cl)c[nH]1 (stereo not given) | 3.7%
COc1c(C2CCCN2Cc2csc(C(C)C)n2)c(C)nn1C (stereo not given) | 2.44%
CNc1cncc(C2CCCN2Cc2ccccn2)n1 (stereo not given) | 9.09%
CC(=O)Nc1nc(C(=O)N2CCCC2Cn2cc(C)cn2)cs1 (stereo not given) | 9.41%
O=C(NCCN1CCCCCC1=O)c1ccn(-c2ccc(F)cc2)n1 | 16.1%
O=C(NCCCn1cccn1)N1CCCC1c1ccncc1 (stereo not given) | 1.24%
CC(C)c1nnc(NC(=O)NCc2ccnc(N(C)C)c2)s1 | 7.59%
CC(NC(=O)N(C)Cc1ccc(Cl)s1)c1ccccn1 (stereo not given) | 12.7%
CCc1nnc2n1CCN(C(=O)c1cnc3ccccc3n1)C2 | 12.8%
O=C(c1ccccc1N1CCOCC1)N1CCCC(n2cccn2)C1 (stereo not given) | 13.6%
CSc1ccc(NC(=O)Nc2ccc3c(c2)N(S(C)(=O)=O)CC3)cc1 | -14.1%
OCC1CCCN1c1cc(NCCc2c[nH]c3ccccc23)ncn1 (stereo not given) | 7.5%
CC1CCN(C(CNC(=O)CCn2cccn2)c2cccs2)CC1 (stereo not given) | 21%
CSCC[C@H](N)C(=O)NCc1cc2n(n1)CCCN(C(=O)C1CCC1)C2 | 12.8%
COC(=O)c1ccc(N2CCN(C(=O)c3ccncc3)C(C)C2)cc1 (stereo not given) | 24.1%
Cc1cccnc1NCCNC(=O)[C@H]1CNC[C@@H](C(=O)N2CCCC2)C1 | 13.6%

SMILES | Percent Effect
Cc1ccccc1CNC(=O)Cc1c(C)nc2cc(=O)[nH]n2c1C | 17.1%
CC(Cn1ccnc1)NC(=O)C1(c2ccc(F)cc2)CC1 (stereo not given) | 16.5%
O=C1NC(c2ccccc2)=N[C@@]12CC[C@@H]1CN(Cc3ccco3)C[C@@H]12 | -5%
Cc1nc(CO[C@@H]2CN(Cc3cnn(C)c3)[C@@H]3COC[C@@H]32)cs1 | 11.1%
COCC(=O)N1CCC[C@]2(C(=O)N(C)C)CN(c3ccccn3)C[C@@H]2C1 | 5%
O=C(c1ccc(Br)o1)N1CCCC(n2cncn2)C1 (stereo not given) | 2.56%
CCCOc1ccc(NC(=O)NCCC(=O)N(C)C)cc1Cl | 12.5%
COCCNC(=O)C1(c2ccccc2C)CCOCC1 | -6.17%
O=C(CN1CCN(CC(O)C2CC2)CC1)NCc1ccc(F)cc1 (stereo not given) | 19.2%
Cc1cnn(CCNCc2nc(COc3ccc(F)cc3)no2)c1 | -29.3%
CN(C)C(=O)Cc1nc(CN2CCn3c(nnc3C3CC3)C2)cs1 | 15.8%
CC(C)c1ncc2c(n1)CN(Cc1nc(-c3cccs3)no1)CC2 | 13.4%
Cc1n[nH]cc1CNc1ccc2c(c1)N(C(=O)OC(C)(C)C)CCC2 | 8.64%
CCn1cc(N2Cc3nc(N)ncc3C2=O)cn1 | 17.9%
Cc1cccc(-c2ccc(C(=O)NCC(C)(C)C(N)=O)c(=O)[nH]2)c1 | 11.1%
CN(C)C(=O)CN1CCCC2(CCN(c3ccsc3)C2=O)C1 (stereo not given) | -32%
Cc1nc(N2CCCC2)ncc1-c1cc(O)nc(N2CCCC2)n1 | 0%
O=C(c1ccc(C2CCCO2)s1)N1CCS(=O)(=O)CC1 (stereo not given) | 17.1%
OC(CN1CCN(Cc2nnc(C3CC3)o2)CC1)c1ccccc1 (stereo not given) | 13.9%
CC(=O)c1cc(CC(=O)NCc2ccc(CN(C)C)cc2)cs1 | 4.88%
